Screening data as filed in PubChem.
HIV Env fusion: inhibitors of HIV-1 Env-driven cell-cell fusion, primary screen, HeLa-JRFL effector, CEM21 target cells, luciferase; inhibition, % at 12.3 µM; AID 651610, 2012; 360,000 tested, 1.1% active;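 active means mean replicate inhibition score of at least 50 and every replicate individually at or above 50; inconclusive means only one of the two criteria met; inactive means mean below 50 and not all replicates reaching 50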;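 further: 0% = plate neutral controls and 100% = maraviroc near 300 nM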
F508del corr: F508del CFTR correction, initial screen, CFBE line, single point; AID 720511, 2013; activity (quench increase), % at 7.58 µM; 350,000 tested, 0.36% active; CFBE cells, YFP halide quenching; stimulated with forskolin plus potentiator P3; % fluorescence drop versus neutral controls;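 active means mean added fluorescence quench of at least 8% versus neutral control, with both replicates also reaching 8%; inconclusive means only one of the mean or replicate conditions met; inactive means mean below 8% and not both replicates reaching 8%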;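 further: cells transiently co-express mutant CFTR-F508del with the halide-sensitive YFP; corrector assay measuring rescue of mutant channel to the surface after 24 h compound exposure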
PAX8 inh HTS: inhibitors of PAX8-driven TPO luciferase reporter, primary screen, RMG-I cells, single concentration; SteadyGlo, 24 h; inhibition, % at 12.6 µM; 360,000 tested, 1.2% active;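 active means mean replicate inhibition at least 60% with every replicate also reaching 60%; inconclusive means only one of the two criteria is met; inactive means mean below 60% and not all replicates reaching 60%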;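 further: luciferase light reporting Pax8 driven TPO promoter activity; plate controls were median of neutral control wells for no effect and mitoxantrone controls for full effect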
FXN GAA850 act: FXN promoter activators, primary screen, cell-based, luciferase luminescence, HEK293 lucGAA850. HEK293 lucGAA850 FXN promoter luciferase reporter, 24 h; percent of 10 µM SAHA response. activation, % at 6 µM. 360,000 tested, 0.56% active. AID 540364, 2011;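 active means activation above the average of all compounds screened plus 3 SD, cutoff fixed separately per campaign, cut at about 7.5% in these data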;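 further: 0% = DMSO wells and 100% = 10 µM SAHA wells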
EWS-Fli block: EWS/Fli-driven NR0B1 reporter inhibitors, primary screen, A673 cells, NR0B1 luciferase, luminescence, MLPCN library; viability-normalised; AID 651661, 2012; inhibition, % at 12.6 µM; 350,000 tested, 0.67% active;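 active means mean inhibition of at least 50% after viability correction, with every replicate also passing that limit; inconclusive means mean reaches 50% but only one of two replicates passes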;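 further: firefly luciferase signal divided by Alamar Blue viability fluorescence both relative to DMSO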
The depositor's hits bear a star; ? = inconclusive; . = no result given; ! = not active in a repeat; [ ] = dose if it differs, or a comment. Only some compounds are listed: those with a hit (about 2.5% of all), similar ones and a draw of the others.

SMILES	HIV Env fusion	F508del corr	PAX8 inh HTS	FXN GAA850 act	EWS-Fli block
O=C(C[C@H]1CC[C@@H](NC(=O)Nc2cc(F)ccc2F)[C@H](CO)O1)Nc1ccccc1	-7[16.7 µM]	0	.	.	-5
O=C(c1ccco1)N1CCN(C(=O)N2c3ccccc3Sc3ccccc32)CC1	.	6	.	5	54*
Cc1ccc2nc(-c3cccc(N)c3)oc2c1	.	1	.	0	59*
C[C@H]1CN([C@@H](C)CO)C(=O)c2cccc(NS(=O)(=O)c3ccc(F)cc3)c2O[C@H]1CN(C)C(=O)Nc1ccccc1	-72[16.7 µM]	0	.	.	24
C[C@H](CO)N1C[C@H](C)[C@@H](CN(C)C(=O)C2CCC2)Oc2cc(-c3ccccc3)ccc2S1(=O)=O	17[16.7 µM]	-3	.	.	5
COc1ccc(S(=O)(=O)N(C)C[C@H]2Oc3ccc(NC(=O)CCCCCC(=O)Nc4ccccc4N)cc3C(=O)N([C@@H](C)CO)C[C@@H]2C)cc1	.	0	16	.	2
CC12CCC(=O)N1C(C(=O)Nc1nc3ccc(S(C)(=O)=O)cc3s1)CS2 (centres undefined)	55*	2	2	2	.
COC(=O)Nc1nc2ccc(C(=O)c3cccs3)cc2[nH]1	0	-4	64*	1	64*
N#C/C(=C\c1c(N(Cc2ccccc2)Cc2ccccc2)nc2ccccn2c1=O)C(N)=O	58*	.	-7	4	.
CO[C@H]1CN(C)C(=O)c2cc(NS(=O)(=O)c3ccc(Cl)cc3)ccc2OC[C@H](C)N(C)C[C@@H]1C	-2[16.7 µM]	1	5	.	-7
Cc1ccc(S(=O)(=O)N2CC[C@@H]3[C@H]2c2cc(C#Cc4cccnc4)ccc2N(C)[C@H]3CO)cc1	.	2	9	.	-10
Cc1cc(C)nc(SCc2nnc(SCC(=O)Nc3ccc(C)c(C)c3)n2Cc2ccco2)n1	54*	.	6	0	.
C[C@H](CO)N1C[C@H](C)[C@H](CN(C)C(=O)[C@H](Cc2ccccc2)N(C)C)OCc2ccccc2-c2c(n(C)c3ccccc23)C1=O	46[16.7 µM]	1	116*	.	14
C[C@H](CO)N1C[C@H](C)[C@H](CN(C)Cc2ccc(C(F)(F)F)cc2)OCCCC[C@H](C)Oc2ccc(NC(=O)Cc3ccccc3)cc2C1=O	72*[16.7 µM]	3	110*	.	4
CCN(CCCNC(=O)CC(C(=O)N1CCc2ccccc21)n1ccnc1)c1cccc(C)c1 (centres undefined)	57*	.	.	0	.
COc1ccc(NC(=O)C(=O)NCC2CCCN2S(=O)(=O)c2cccs2)cc1 (centres undefined)	83*	17*	35	-4	48
COc1ccc2[nH]c(=O)c(CN(Cc3ccco3)C(c3nnnn3Cc3ccccc3)C(C)C)cc2c1 (centres undefined)	54*	.	45	4	.
COc1ccccc1NS(=O)(=O)c1ccc2oc(SCc3ccc(C#N)cc3)nc2c1	58*	.	16	0	.
C[C@@H]1CCCCO[C@H](CN(C)C(=O)Cc2ccccc2)[C@@H](C)CN([C@@H](C)CO)C(=O)c2cc(NS(=O)(=O)c3ccc(Cl)cc3)ccc2O1	10[16.7 µM]	-2	79*	.	2
C[C@@H]1CN([C@H](C)CO)S(=O)(=O)c2ccc(C#CCN(C)C)cc2O[C@H]1CN(C)Cc1ccccc1	2[16.7 µM]	-3	2	.	17
Cc1ccc(S(=O)(=O)N2C[C@H]3[C@H]4C(=O)N(c5ccccc5)C(=O)[C@H]4CC(=O)[C@H]3[C@@H]2c2ccc(Cl)cc2)cc1	.	-1	13	.	-18
Cc1c(CCOC(=O)c2ccccc2)sc[n+]1CC(=O)c1ccc(Br)cc1	.	.	.	0	.
CN(C)C(=O)C[C@@H]1CC[C@@H]2[C@H](COc3ccc(NC(=O)C4CCCC4)cc3C(=O)N2C)O1	.	3	.	.	-13
COc1cc2ncnc(NCc3ccco3)c2cc1OC	30	3	-19	2	-4
COc1ccc2c3c(n(C)c2c1)[C@@H](CO)N(Cc1ccccc1F)CC31CN(C(C)=O)C1	.	2	-63	.	-9
SMILES	HIV Env fusion	F508del corr	PAX8 inh HTS	FXN GAA850 act	EWS-Fli block
C[C@@H]1CN([C@@H](C)CO)C(=O)c2cc(NS(=O)(=O)c3ccc(Cl)cc3)ccc2O[C@@H](C)CCCCO[C@H]1CN(C)Cc1ccc(C(F)(F)F)cc1	22[16.7 µM]	3	102*	.	21
COc1ccc(CN(CCN(C)C)c2ccccn2)cc1	20	2	83*!	-1	1
CCC(=O)Nc1ccc2c(c1)C(=O)N(C)[C@H]1CC[C@H](CC(=O)Nc3ccc(C(C)C)cc3)O[C@@H]1CO2	-5[16.7 µM]	-1	-2	.	4
C[C@H]1CN([C@@H](C)CO)C(=O)c2cccc(NS(=O)(=O)c3cccs3)c2O[C@H]1CN(C)Cc1ccc(Cl)c(Cl)c1	-14[16.7 µM]	-4	22	.	5
O=c1c(Cl)c(Cl)cnn1Cc1nnc(-c2ccccc2Br)o1	-347	-7	98*	-6	46
COC(=O)C[C@H]1CC[C@H]2[C@H](COc3ccc(NC(=O)Nc4ccc(C#N)cc4)cc3C(=O)N2C)O1	1[16.7 µM]	1	4	.	42
CCOC(=O)N1CCN(C(=O)C[C@H]2C[C@@]3(C(=O)OC)C(=C[C@H](C(C)(C)C)O[C@@H]3C)N(CCC3=CCCCC3)C2=O)CC1	98*	-3	32	.	13
O=C(NC1CCCC1)N1CCCCN2[C@@H](CO)[C@@H](c3ccc(-c4ccccc4)cc3)[C@@H]2C1	.	-2	-9	.	1
C[C@H]1CN([C@@H](C)CO)C(=O)c2cc(N(C)C)ccc2O[C@H]1CN(C)C	2[16.7 µM]	-2	7	.	10
O=C(Nc1ccc2oc(-c3ccncc3)nc2c1)c1ccc([N+](=O)[O-])o1	-427	-7	32	7	62*
